Experimental findings from article PMC8384837, “Expanding the binding specificity for RNA recognition by a PUF domain” are described below.

Holding throughout (test): yeast three-hybrid, YBZ-1, SC-Leu-His + 0.5 mM 3-AT, 4 days
What all share (conditions): tags: N-Gal4 AD-HA kept; label: inside an RPR1-promoter hybrid RNA with tandem MS2 sites; ssRNA

One assay concerns the target PUM1 PUF domain R3-FWA (Homo sapiens, UniProt Q14671 828-1176, C935F;R936W;Q939A). The procedure, abridged: (§1)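 Sequencing with Illumina followed PCR amplification of the repeat regions from transformants grown four days on SC-Leu (input) or SC-Leu-His + 0.5 mM 3-AT (selection). The transformants were strain YBZ-1 with a LexA–MS2 coat fusion and a HIS3 reporter, carrying Pumilio-1 PUF domain libraries and matching RNA elements. The interaction score is the log change in variant frequency from input to selection, computed in log2 with a pseudocount of 1 for absent variants.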

The next assay addresses PUM1 PUF domain R3-KRG (Homo sapiens, UniProt Q14671 828-1176, C935K;Q939G). In outline: as §1
A further assay concerns the target PUM1 PUF domain R7-RVQ (Homo sapiens, UniProt Q14671 828-1176, S1079R;N1080V;E1083Q). The procedure, abridged:
as §1

A further assay deals with PUM1 PUF domain R2-RRQ (Homo sapiens, UniProt Q14671 828-1176, N899R;Y900R). The procedure, abridged:
as §1

A further assay concerns the target PUM1 PUF domain R4-CYG (Homo sapiens, UniProt Q14671 828-1176, N971C;H972Y;Q975G). In outline:
as §1

A further assay deals with T1, PUM1 PUF domain R6-MYR (Homo sapiens, UniProt Q14671 828-1176, N1043M;Q1047R).
T1 sequence: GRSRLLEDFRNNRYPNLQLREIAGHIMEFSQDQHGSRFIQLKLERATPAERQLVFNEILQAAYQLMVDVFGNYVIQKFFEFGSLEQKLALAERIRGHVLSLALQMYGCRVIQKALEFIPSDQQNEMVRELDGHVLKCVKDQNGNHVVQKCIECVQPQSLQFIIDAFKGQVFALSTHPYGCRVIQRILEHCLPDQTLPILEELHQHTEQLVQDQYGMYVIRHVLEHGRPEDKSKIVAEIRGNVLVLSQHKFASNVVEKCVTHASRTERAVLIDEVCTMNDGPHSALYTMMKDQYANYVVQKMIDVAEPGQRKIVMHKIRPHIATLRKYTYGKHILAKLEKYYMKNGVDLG
In outline: as §1

Another assay addresses PUM1 PUF domain R5-FRY (Homo sapiens, UniProt Q14671 828-1176, C1007F;Q1011Y). The procedure, abridged:
as §1

The next assay addresses PUM1 PUF domain R5-FHE (Homo sapiens, UniProt Q14671 828-1176, C1007F;R1008H;Q1011E). In outline: as §1
In another assay the target is PUM1 PUF domain R5-RAA (Homo sapiens, UniProt Q14671 828-1176, C1007R;R1008A;Q1011A). The procedure, abridged:
as §1

The next assay has as its target PUM1 PUF domain R5-HLK (Homo sapiens, UniProt Q14671 828-1176, C1007H;R1008L;Q1011K). The procedure, abridged:
as §1

PUM1 PUF domain R5-FRY, sequence (Q14671 828-1176 C1007F/Q1011Y): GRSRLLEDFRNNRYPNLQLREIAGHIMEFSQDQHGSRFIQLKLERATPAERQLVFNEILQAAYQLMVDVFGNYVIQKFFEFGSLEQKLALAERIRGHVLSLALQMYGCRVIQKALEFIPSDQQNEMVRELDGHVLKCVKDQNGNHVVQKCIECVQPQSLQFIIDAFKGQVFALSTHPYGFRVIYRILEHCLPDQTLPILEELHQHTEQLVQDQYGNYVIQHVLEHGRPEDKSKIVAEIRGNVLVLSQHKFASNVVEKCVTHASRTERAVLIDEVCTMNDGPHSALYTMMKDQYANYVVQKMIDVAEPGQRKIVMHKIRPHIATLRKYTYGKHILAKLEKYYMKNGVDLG
PUM1 PUF domain R5-FHE, sequence (Q14671 828-1176 C1007F/R1008H/Q1011E): as the sequence (Q14671 828-1176 C1007F/Q1011Y) above, with R181H, Y184E counted along it

Turning to “GGCUAGAACUAGUGGAUCCCCCGGCGCCCGGCGGCUCGAGCCCGGGUAAGUGUAAUUAGUCUGCAUGCCGCCGGGCGCCAUGCCUGCAGGUCGACUCUAGAAAACAUG”, the binding signal with PUM1 PUF domain R3-FWA is 5.26 log2 enrichment (interaction score); in the assay with PUM1 PUF domain R3-KRG, 2.07 log2 enrichment (interaction score).
Turning to “GGCUAGAACUAGUGGAUCCCCCGGCGCCCGGCGGCUCGAGCCCGGGUAAGUUUAAAUAGUCUGCAUGCCGCCGGGCGCCAUGCCUGCAGGUCGACUCUAGAAAACAUG”, the binding signal with PUM1 PUF domain R7-RVQ was 3.81 log2 enrichment (interaction score).
In the case of “GGCUAGAACUAGUGGAUCCCCCGGCGCCCGGCGGCUCGAGCCCGGGUAAGUGUAAAGAGUCUGCAUGCCGCCGGGCGCCAUGCCUGCAGGUCGACUCUAGAAAACAUG”, the binding signal in the assay with PUM1 PUF domain R2-RRQ is 3.28 log2 enrichment (interaction score).
Turning to “GGCUAGAACUAGUGGAUCCCCCGGCGCCCGGCGGCUCGAGCCCGGGUAAGUGUAAAUAGUCUGCAUGCCGCCGGGCGCCAUGCCUGCAGGUCGACUCUAGAAAACAUG”, the binding signal with PUM1 PUF domain R3-FWA was 4.55 log2 enrichment (interaction score); with PUM1 PUF domain R3-KRG, 2.15 log2 enrichment (interaction score); in the assay with PUM1 PUF domain R4-CYG, 7.43 log2 enrichment (interaction score); in the assay with PUM1 PUF domain R6-MYR it was 6.42 log2 enrichment (interaction score).
Take “GGCUAGAACUAGUGGAUCCCCCGGCGCCCGGCGGCUCGAGCCCGGGUAAGUGUCAAUAGUCUGCAUGCCGCCGGGCGCCAUGCCUGCAGGUCGACUCUAGAAAACAUG”: the values for the binding signal with PUM1 PUF domain R5-FRY, with PUM1 PUF domain R5-FHE and with PUM1 PUF domain R5-RAA were 2.31 log2 enrichment (interaction score), 4.41 log2 enrichment (interaction score) and 2.68 log2 enrichment (interaction score), respectively.
For “GGCUAGAACUAGUGGAUCCCCCGGCGCCCGGCGGCUCGAGCCCGGGUAAGUGUUAAUAGUCUGCAUGCCGCCGGGCGCCAUGCCUGCAGGUCGACUCUAGAAAACAUG”, the binding signal was 3.05 log2 enrichment (interaction score) in the assay with PUM1 PUF domain R5-HLK and 1.06 log2 enrichment (interaction score) with PUM1 PUF domain R5-RAA.
Turning to “GGCUAGAACUAGUGGAUCCCCCGGCGCCCGGCGGCUCGAGCCCGGGUAAGUGCAAAUAGUCUGCAUGCCGCCGGGCGCCAUGCCUGCAGGUCGACUCUAGAAAACAUG”, the binding signal in the assay with PUM1 PUF domain R6-MYR was 2.56 log2 enrichment (interaction score).
Consider “GGCUAGAACUAGUGGAUCCCCCGGCGCCCGGCGGCUCGAGCCCGGGUAAGUCUAAAUAGUCUGCAUGCCGCCGGGCGCCAUGCCUGCAGGUCGACUCUAGAAAACAUG”, for which the binding signal in the assay with PUM1 PUF domain R7-RVQ was 1.92 log2 enrichment (interaction score).
